Drawing on PubChem BioAssay, this text covers z-score and composite z-score for four compounds.

Molecules are shown by their SMILES. Activity calls are given as the source filed them.

Test [1] is described as follows: optical density shifts of acrAB sulA E. coli – strain DRC41, OD650, 48 h, E. coli filamentation inducer project, primary screen (AID 1152).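 Note: E. coli MC1000 strain DRC41 lacking acrAB efflux pump and sulA.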 The following applies: higher = more signal, called active from +8 up or from −8 down.
Test [2] is described as follows: probe aLefty1 binding on compound microarray – biochemical, small-molecule microarray, 635/667 nm fluorescence, primary screen (AID 1153).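 Note: score merges spot fluorescence with signal-to-noise ratio from the scanned slide images.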 The following applies: higher = more signal.
The nature of test [3]: plasmodial surface anion channel blockers, osmotic lysis – cell-based, P. falciparum Indochina, OD700, 1 h, primary screen (AID 1154). Conditions: P. falciparum Indochina infected RBC osmotic lysis, higher = more signal, called active from +8 up or from −8 down.
A short description of test [4]: plasmodial surface anion channel blockers, osmotic lysis – cell-based, P. falciparum Indochina, OD700, 2 h, primary screen (AID 1155).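 Note: lysis reports solute entry through the parasite surface anion channel PSAC.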 The following applies: P. falciparum Indochina infected erythrocytes, higher = more signal, called active from +8 up or from −8 down.
Test [5] is described as follows: changes in parasitized red cell lysis, either direction – P. falciparum Indochina, OD700, 3 h, PSAC antagonist project, primary screen (AID 1156). The following applies: P. falciparum-infected erythrocytes, osmotic lysis, higher = more signal, called active from +8 up or from −8 down.
A short description of test [6]: plasmodial surface anion channel blockers, osmotic lysis – cell-based, P. falciparum Indochina, OD700, 18 h, primary screen (AID 1157). The following applies: P. falciparum Indochina infected erythrocytes, osmotic lysis OD700, 18 h; higher = more signal, called active from +8 up or from −8 down.
The nature of test [7]: S6 kinase pathway phospho-S6 level changes – cell-based, A549, cytoblot, luminescence, serum-stimulated, primary screen (AID 1158).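 Note: serum-stimulated A549 lung adenocarcinoma cells; signal is phosphorylated S6 detected by cytoblot immunostaining with HRP secondary.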 Conditions: 5 h, higher = more signal.
Test [8] concerns the target NADPH oxidase 2 (Homo sapiens) (UniProt P04839). As to the kind of experiment: compounds shifting NOX2 Amplex Red fluorescence – cell-based, HEK293-NOX2, PMA-stimulated, NOX inhibitor project, primary screen (AID 1159). Note: test concentration not given here. The following applies: 45 min, higher = more signal, called active from +8 up or from −8 down.
In test [9] the target is NADPH oxidase 4 (Homo sapiens) (UniProt Q9NPH5). As to the kind of experiment: compounds shifting NOX4 Amplex Red fluorescence – cell-based, HEK293-NOX4, tetracycline-induced, NOX inhibitor project, primary screen (AID 1160). Conditions: HEK293-NOX4, Amplex Red H2O2 fluorescence, 45 min; higher = more signal, called active from +8 up or from −8 down.
Sequence of NADPH oxidase 4 (Homo sapiens) (Q9NPH5 whole entry, looked up): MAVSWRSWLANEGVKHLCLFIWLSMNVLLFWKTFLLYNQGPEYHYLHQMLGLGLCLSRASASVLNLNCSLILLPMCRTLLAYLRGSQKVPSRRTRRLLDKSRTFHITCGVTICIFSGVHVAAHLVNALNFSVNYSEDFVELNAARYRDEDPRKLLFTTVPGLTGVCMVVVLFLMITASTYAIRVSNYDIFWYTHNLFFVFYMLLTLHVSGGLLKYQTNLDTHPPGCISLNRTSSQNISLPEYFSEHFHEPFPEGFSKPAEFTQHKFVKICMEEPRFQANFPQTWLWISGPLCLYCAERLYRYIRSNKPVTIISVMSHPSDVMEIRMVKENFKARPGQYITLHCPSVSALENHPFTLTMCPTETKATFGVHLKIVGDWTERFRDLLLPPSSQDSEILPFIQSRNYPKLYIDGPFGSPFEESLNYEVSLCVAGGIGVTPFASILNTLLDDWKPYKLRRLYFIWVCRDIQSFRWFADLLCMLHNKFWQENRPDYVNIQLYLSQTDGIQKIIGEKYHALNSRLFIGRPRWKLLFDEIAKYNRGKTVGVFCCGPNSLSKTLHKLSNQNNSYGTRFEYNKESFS
The target in test [10] is NADPH oxidase 5 (Homo sapiens) (UniProt Q96PH1). As to the kind of experiment: compounds shifting NOX5 Amplex Red fluorescence – cell-based, HEK293-NOX5, NOX inhibitor project, primary screen (AID 1161). Conditions: HEK293-NOX5, ionomycin, 45 min, higher = more signal.
Sequence of NADPH oxidase 5 (Homo sapiens) (Q96PH1 whole entry, looked up): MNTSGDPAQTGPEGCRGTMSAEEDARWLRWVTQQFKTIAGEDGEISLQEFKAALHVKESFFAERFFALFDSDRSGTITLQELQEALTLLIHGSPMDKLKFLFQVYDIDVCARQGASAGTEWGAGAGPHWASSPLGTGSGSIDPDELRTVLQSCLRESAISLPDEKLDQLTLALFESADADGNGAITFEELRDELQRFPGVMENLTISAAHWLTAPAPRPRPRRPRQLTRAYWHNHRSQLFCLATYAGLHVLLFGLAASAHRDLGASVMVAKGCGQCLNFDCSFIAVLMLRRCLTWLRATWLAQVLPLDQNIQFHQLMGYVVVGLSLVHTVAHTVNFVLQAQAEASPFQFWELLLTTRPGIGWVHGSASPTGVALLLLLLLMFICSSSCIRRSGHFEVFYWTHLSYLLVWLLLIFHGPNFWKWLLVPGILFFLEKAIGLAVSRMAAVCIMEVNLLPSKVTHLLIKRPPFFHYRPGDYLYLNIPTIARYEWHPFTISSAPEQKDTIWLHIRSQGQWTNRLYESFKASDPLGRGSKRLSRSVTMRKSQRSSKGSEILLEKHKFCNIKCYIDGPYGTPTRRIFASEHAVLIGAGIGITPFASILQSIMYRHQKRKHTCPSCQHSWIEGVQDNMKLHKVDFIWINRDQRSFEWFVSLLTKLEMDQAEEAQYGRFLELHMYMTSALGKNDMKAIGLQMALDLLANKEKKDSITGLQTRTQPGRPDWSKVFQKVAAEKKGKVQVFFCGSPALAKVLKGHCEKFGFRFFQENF
The nature of test [11]: compound effects on lung adenocarcinoma cell viability – A549, calcein-AM fluorescence, 48 h, basal, profiling panel (AID 1162). Note: test concentration not given here. Conditions: higher = more signal.
The nature of test [12]: compound effects on differentiated 3T3-L1 adipocyte viability – cell-based, 3T3-L1 adipocytes, calcein-AM fluorescence, 48 h, basal, profiling panel (AID 1163). Note: test concentration not given here. Conditions: 3T3-L1 adipocytes viability, higher = more signal.
The nature of test [13]: compound effects on hepatocellular carcinoma cell viability – HepG2, calcein-AM fluorescence, 48 h, basal, profiling panel (AID 1164). Note: test concentration not given here. The following applies: higher = more signal.
Test [14] is described as follows: compound effects on multiple myeloma cell viability – MM1S, calcein-AM fluorescence, 48 h, basal, profiling panel (AID 1165). Note: test concentration not given here. Conditions: higher = more signal.
The nature of test [15]: calcein-AM signal in unstimulated myeloma cells – cell-based, calcein-AM fluorescence, 48 h, PK04 Diversity Set, profiling panel (AID 1166).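 Note: cells grown under basal conditions without added stimulus; test concentration not given here.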 Conditions: RPMI8226 myeloma viability, higher = more signal.
The nature of test [16]: JC-1 mitochondrial signal, unstimulated HepG2 cells – cell-based, JC-1 fluorescence, 24 h, 100 nL compound, profiling panel (AID 1167). Note: test concentration not given here. The following applies: HepG2 mitochondrial potential, higher = more signal.
Test [17] in a line: JC-1 mitochondrial signal, unstimulated adipocytes – cell-based, JC-1 fluorescence, 3T3-L1 adipocytes, 24 h, 100 nL compound, profiling panel (AID 1168). Note: test concentration not given here. The following applies: JC-1 mitochondrial fluorescence, higher = more signal, called active from +8 up or from −8 down.
The nature of test [18]: JC-1 mitochondrial signal, unstimulated myeloma cells – cell-based, JC-1 fluorescence, RPMI8226, 24 h, 100 nL compound, profiling panel (AID 1169). Note: test concentration not given here. The following applies: JC-1 mitochondrial potential fluorescence, higher = more signal.
Test [19] in a line: JC-1 mitochondrial signal, unstimulated MM1S myeloma – cell-based, JC-1 fluorescence, 24 h, 100 nL compound, profiling panel (AID 1170). Note: test concentration not given here. Conditions: MM1S mitochondrial potential, higher = more signal.
Test [20] in a line: resazurin metabolic signal in A549 cells – cell-based, resazurin fluorescence, 24 h, PK04 Diversity Set, profiling panel (AID 1171). Note: test concentration not given here. The following applies: A549 viability, higher = more signal, called active from +8 up or from −8 down. For orientation: Resazurin is reduced to fluorescent resorufin, in cell work by metabolically active cells.

Sequence of NADPH oxidase 2 (Homo sapiens) (P04839 whole entry, looked up): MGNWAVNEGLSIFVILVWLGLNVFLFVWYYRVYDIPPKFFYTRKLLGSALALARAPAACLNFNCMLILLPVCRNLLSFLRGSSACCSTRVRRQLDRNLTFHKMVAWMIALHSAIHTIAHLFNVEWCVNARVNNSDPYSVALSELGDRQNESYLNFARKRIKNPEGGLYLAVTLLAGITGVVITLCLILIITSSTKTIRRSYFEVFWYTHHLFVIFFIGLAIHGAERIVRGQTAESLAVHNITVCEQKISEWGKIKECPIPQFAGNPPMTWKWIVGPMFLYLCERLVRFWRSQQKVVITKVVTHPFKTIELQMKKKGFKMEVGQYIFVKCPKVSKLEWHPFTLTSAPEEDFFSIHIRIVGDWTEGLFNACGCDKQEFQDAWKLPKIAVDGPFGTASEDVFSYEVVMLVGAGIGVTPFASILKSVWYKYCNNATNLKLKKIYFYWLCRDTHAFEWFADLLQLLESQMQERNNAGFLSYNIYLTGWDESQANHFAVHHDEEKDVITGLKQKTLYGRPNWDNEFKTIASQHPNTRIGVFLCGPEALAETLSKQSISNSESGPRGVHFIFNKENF

With `COc1ccc([Si](C)(C)[C@H]2[C@H](CCO)O[C@@]3(C(=O)N(Cc4ccc(NC(=O)[C@H](C)O)cc4)c4ccccc43)[C@@H]2C)cc1`, the z-score in test [1] is 0.0546 (inactive); in test [3], 29.9 (active); in test [4], 25.8 (active); in test [5] it was 2.52 (inactive); in test [6], 2.46 (inactive); in [7], 1.27. In addition, the z-score in test [8] was 0.25 (inactive); in test [9] it was 1.39 (inactive); in test [10] it was -0.66; in test [11] it was -3.33; in [12], 1.36; in [13] it was -4.58. Besides, the z-score is -2.64 in test [14]; -4.47 in test [15]; -2.19 in [16]; 0.843 (inactive) in test [17]; -1.11 in [18]; -2.31 in [19]. The z-score in test [20] was -5.03 (inactive). In addition, the composite z-score in test [2] was -0.0984.

Consider `NC(=O)NCC#Cc1ccc2c(c1)[C@]1(C(=O)N2)[C@H](c2ccc(OCCO)cc2)N2[C@H](c3ccccc3)[C@H](c3ccccc3)OC(=O)[C@H]2[C@@H]1C(=O)O`, for which the z-score in [1] was 0.53 (inactive); in test [3] it was 2.54 (inactive); in test [4] it was -0.7 (inactive); in test [5], 0.623 (inactive); in test [6], -1.3 (inactive); in test [7] it was 1.61. Moreover, the z-score is 1.97 (inactive) in test [8]; 0.325 (inactive) in [9]; -0.441 in [10]; -0.295 in test [11]; 1.09 in test [12]; -0.21 in [13]. Besides, the z-score is -1.9 in test [14]; 0.111 in test [15]; -1.9 in test [16]; -0.469 (inactive) in [17]; -0.278 in test [18]; -1.08 in [19]. Moreover, the z-score in [20] was 0.253 (inactive). This compound registered a composite z-score in [2] of -0.0536.

Turning to `CCOC(=O)C1=CC[C@@H](c2ccccc2)N(S(=O)(=O)c2ccc(C)cc2)[C@H]1c1ccccc1I`, the z-score in test [1] is -0.801 (inactive); in test [3] it was 1.18 (inactive); in test [4], 0.948 (inactive); in [5], -0.597 (inactive); in test [6] it was 0.631 (inactive); in test [7], -0.94. Moreover, the z-score in test [8] is 0.62 (inactive); in test [9], 0.205 (inactive); in test [10] it was 0.721; in test [11], -0.855; in test [12], -1.01; in test [13] it was -0.47. Besides, the z-score in test [14] is -0.676; in test [15] it was -0.965; in test [16], 1.5; in test [17] it was -1.61 (inactive); in test [18] it was 1.14; in test [19], -1.16. For the same compound, the z-score in test [20] is 0.998 (inactive). The composite z-score in test [2] amounted to 1.24.

Regarding `C=C(CCCC)/C(=C/C[C@H](OC(C)=O)c1cccc(OCCO)c1)c1cnc2ccccc2c1`, the z-score was 0.186 (inactive) in test [1]; 23.7 (active) in [3]; 6.09 (inactive) in test [4]; 1.94 (inactive) in [5]; 1.34 (inactive) in [6]; -0.33 in test [7]. The z-score in test [8] was -0.532 (inactive); in test [9] it was -0.294 (inactive); in test [10], -1.76; in test [11] it was 0.955; in test [12], 1.16; in [13] it was 0.301. The z-score in test [14] was -3.13; in test [15] it was -1.26; in test [16], 1.86; in test [17] it was 0.0664 (inactive); in test [18], -0.205; in test [19], -0.209. Further, in test [20], the z-score is 0.395 (inactive). Also, the composite z-score in test [2] is -0.193.
